# Screening results deposited in PubChem BioAssay by several laboratories.
# Shown are actives, neighbours in structure and some others; about 2.9% of the full set was active somewhere.
# GRK2 inh – blocks RNA aptamer binding to human GRK2. AID 488847. bead flow cytometry, FAM-aptamer displacement from GRK2. 330,000 compounds, 0.59% hits. inhibition of aptamer binding, % at 10 µM;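 active means inhibition of aptamer binding above 40%, roughly 3 SD of noise, on plates passing a quality check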;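 further: median bead fluorescence of bound FAM aptamer so fluorescent compounds give negative values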
# PP1 counter – blocks human PP1-alpha phosphatase, a PP5 counter-screen; P62136; purified PP1alpha, OMFP fluorescence; 320,000 compounds, 0.9% hits; inhibition, % at 6.7 µM;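 active means inhibition above the mean inhibition of all tested compounds plus 3 SD, computed separately for each screening campaign, cut at about 15% in these data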
# Target sequence (P62136 whole entry, looked up): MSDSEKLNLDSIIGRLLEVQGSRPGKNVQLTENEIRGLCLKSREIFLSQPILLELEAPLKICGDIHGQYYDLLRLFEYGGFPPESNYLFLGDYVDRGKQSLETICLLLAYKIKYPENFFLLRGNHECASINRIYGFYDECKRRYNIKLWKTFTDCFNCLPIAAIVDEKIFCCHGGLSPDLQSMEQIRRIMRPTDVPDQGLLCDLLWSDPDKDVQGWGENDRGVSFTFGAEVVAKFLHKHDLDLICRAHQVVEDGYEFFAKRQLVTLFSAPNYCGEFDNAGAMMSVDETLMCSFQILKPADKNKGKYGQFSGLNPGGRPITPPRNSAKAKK
# NadD block – blocks S. aureus nicotinate mononucleotide adenylyltransferase; AID 602399; purified NadD enzyme, colorimetric absorbance read-out; 360,000 compounds, 0.78% hits; inhibition, % at 20 µM; in the data active means inhibition above about 26%
# B2AR ag – human beta-2 adrenergic receptor agonism by FAP | P07550 | Am2.2-beta2AR cells, FAP receptor internalization, flow cytometry | response, % (concentration not given with the values) | 340,000 compounds, 0.43% hits;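 active means response above a set limit, near 3 SD of response in nonfluorescent compounds, cut at about 42% in these data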
# Granule exo inh – blocks lytic granule exocytosis. 360,000 compounds, 0.66% hits. AID 651702. inhibition, % at 10 µM. TALL-104 LAMP-1 surface exposure, flow cytometry; cells stimulated with thapsigargin and PMA;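 active means inhibition above about 55%, limit read from the data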
# NadD conf – confirmation of Staphylococcus aureus NadD inhibitors; inhibition, % at 20 µM; shares compounds with NadD block; purified S. aureus NadD, colorimetric enzyme assay; AID 624309; 2,000 compounds, 13% hits; in the data active means inhibition mostly above about 42%, no sharp cut-off; inactive means mostly below about 42%
# * marks the source's active call; other numbers are inactive results; ? = inconclusive; · = no result shown.
SMILES,GRK2 inh,PP1 counter,NadD block,B2AR ag,Granule exo inh,NadD conf
O=C1CC(=C2c3ccccc3-c3ccccc32)C(=O)N1CCN1CCN(c2cccc(Cl)c2)CC1,4,16*,69*,4,-2,60*
c1ccc(Nc2nc(-c3ccccc3)nc3ccccc23)cc1,2,3,-3,-3,-17,·
CCOc1cc(/C=C2\N=C(SC)SC2=O)cc([N+](=O)[O-])c1OC(C)=O,2,2,46*,25,2,2
Cc1cccc(C)c1-n1nnnc1C(c1ccnc2ccccc12)N(CCC#N)Cc1ccccc1 (centres undefined),·,·,8,·,3,·
CCC(=O)N1CCc2cc(S(=O)(=O)CCC(=O)N3CCN(c4ccc(C(C)=O)cc4)CC3)ccc21,1,-3,4,-4,-2,·
CC1CCN(C(=O)CN2C(=O)C(=O)N(C)C2=O)c2ccccc2S1 (centres undefined),0,-3,9,3,-3,·
CC(C)C(=O)Nc1ccc2nn(-c3ccccc3)nc2c1,0,-3,-10,4,-1,·
Cc1ccc(Oc2ccc3c(c2)C(=O)N(c2ccc(S(=O)(=O)Nc4nccs4)cc2)C3=O)cc1,0,15,44*,5,0,46
COc1ccc(C2=CC(=O)CC(c3ccc(OC)cc3)C2)cc1 (centres undefined),0,-7,-6,-4,18,·
C#CCOCCOCCOCCNc1nc(N2CCN(C(=O)[C@H]([C@@H](C)CC)n3cc(CCCN=C(N)N)nn3)CC2)nc(N2CCN(C(=O)[C@H](CCCCN)n3cc(CCC(=O)O)nn3)CC2)n1,0,2,-2,-5,-4,·
Clc1ccc(-c2ccc(/C=N/Nc3nncc(-c4ccccc4)n3)o2)cc1,10,1,38*,16,-3,13
COc1ccc(-c2cc(C(=O)Nc3ccc(S(=O)(=O)Nc4onc(C)c4C)cc3)c3ccccc3n2)cc1,0,11,29*,-2,2,66*
N#CC1(NC(=O)CN2C(=O)NC3(CCCCCC3)C2=O)CCCCC1,0,-3,5,-1,0,·
COc1cc(CNC(C)C23CC4CC(CC(C4)C2)C3)ccc1OCC(=O)NC(C)(C)C (centres undefined),0,-2,-8,7,20,·
CC1=C(C(=O)OC2CCCCC2)C(c2ccc(F)cc2)NC(=O)N1 (centres undefined),2,0,-7,-13,-13,·
Cc1ccc(NC(=S)NCc2ccccc2)cc1[N+](=O)[O-],8,1,-4,2,19,·
O=C1Nc2ccccc2N(C(=O)c2ccc(-c3ccccc3)cc2)C1c1nc2ccccc2[nH]1 (centres undefined),·,·,31*,·,2,20
Nc1nc(-c2cc(O)ccc2[N+](=O)[O-])cc(-c2ccccc2)c1[N+](=O)[O-],0,·,53*,23,1,8
C[C@H]1CN([C@@H](C)CO)C(=O)CCCn2nncc2CO[C@@H]1CN(C)S(=O)(=O)c1ccc(-c2ccccc2)cc1,·,·,-8,·,0,·
Cc1ccc(C2(C)NC(=O)N(CC(=O)Nc3cc(S(=O)(=O)N(C)C)ccc3C)C2=O)cc1 (centres undefined),2,-1,3,-2,?,·
Nc1nc(N)c(Br)c(Nc2ccc(Cl)c(Cl)c2)n1,·,·,2,2,-4,·
O=C(COC(=O)c1c2c(nc3ccccc13)/C(=C/c1ccco1)CC2)NC1CCCC1,·,·,52*,6,-1,64*
COc1ccc(S(=O)(=O)CCC(=O)NCc2ccc(C)o2)cc1,6,3,5,-5,-2,·
CCOc1ccc(CCN2C(=S)N([C@@H](Cc3ccccc3)CN3CCC[C@@H]3CN3C(=S)NC[C@@H]3Cc3ccc(O)cc3)C[C@@H]2CC(C)C)cc1,·,·,31*,·,16,7
NC(=O)[C@H]1CC2(CC(c3cccc(NC(=O)COc4ccc(Cl)cc4)c3)=NO2)CN1C(=O)CC(c1ccccc1)c1ccccc1 (some centres undefined),0,11,37*,1,21,50*
SMILES,GRK2 inh,PP1 counter,NadD block,B2AR ag,Granule exo inh,NadD conf
CCN(C[C@H]1N[C@@](C)(C(=O)OC)[C@H]2C(=O)N(Cc3ccccc3)C(=O)[C@@H]12)C(=O)Nc1ccc(F)cc1,1,·,4,-2,2,·
O=C(CSC(=S)N1CCCC1)NCC(=O)Nc1ccc(F)c(F)c1,1,-8,-4,2,0,·
CCOC(=O)N1CCN(S(=O)(=O)c2ccc(C(=O)Nc3nnc(C)o3)cc2)CC1,1,7,6,-4,3,·
CCc1nnc(NS(=O)(=O)c2ccc(N/C=C\C(=O)c3ccc4ccccc4c3)cc2)s1,2,4,30*,11,14,50*
CCOCC(=O)Nc1ccc([N+](=O)[O-])cc1OC,3,-2,1,5,0,·
CN(C)CCCNS(=O)(=O)c1ccc(Cl)s1,2,-4,2,8,-2,·
CC(C)Cc1nnc(NC(=O)CCC(=O)Nc2ccc(Cl)cc2)s1,1,-3,-3,-5,-8,·
O=[N+]([O-])c1ccc(Cl)c(S(=O)(=O)Nc2cccc(-c3ccc(N4CCCC4)nn3)c2)c1,2,5,63*,-5,-2,52*
Cc1cccc(C)c1-n1nnnc1C(c1ccnc2ccccc12)N(C)Cc1ccc(Cl)c(Cl)c1 (centres undefined),·,·,29*,·,4,9
COc1ccccc1C(=O)Nc1ccc2c(c1)nc1n2CCN(C2CCCCC2)C1,0,10,35*,14,-1,2
COc1ccc(N2C3=C(CC4=C2CC(C)(C)CC4=O)C(=O)CC(C)(C)C3)cc1,5,-4,9,34,-1,·
COc1ccc(-c2nc3c(c(SCC(=O)Nc4cccc(O)c4)n2)Cc2c(CO)cnc(C)c2O3)cc1,0,9,50*,16,6,18
O=C(/C=C/c1ccco1)OCC(=O)c1ccc(OC(F)F)cc1,1,-1,2,2,-4,·
CC(C)C[C@@H](CNCC(=O)[C@H](Cc1c[nH]c2ccccc12)NC(=O)c1[nH]cnc1C(=O)N[C@@H](C)CN)NC(=O)c1nc[nH]c1C(=O)N[C@@H](Cc1ccccc1)C(=O)O,·,·,34*,4,3,43
c1ccc2c(c1)CCc1ccccc1C2=C1CCNCC1,0,-4,3,10,-3,·
CC(=O)C1=NN(c2ccc(Cl)cc2)C(c2ccc3c(c2)OCO3)N(C(C)=O)N1C (centres undefined),0,-5,-2,0,19,·
Cc1ccc(-n2nc3c(c2NC(=O)c2cccs2)CSC3)cc1,0,5,56*,15,4,77*
Cc1c(C(=O)OC(C)C)sc(NC(=O)c2cnccn2)c1C(=O)OC(C)C,·,·,-5,-4,-6,·
Cn1ncc(Cl)c1C(=O)NC(=S)Nc1sc2c(c1C#N)CCCCC2,0,-4,29*,10,7,3
